{"source": "PubChem BioAssay (NCATS)", "note": "Results filed as inconclusive are left out. Calls of active or inactive are those of the source. The call rests on the fitted dose curve; in most records, active means well fitted inhibition curve with a large enough effect; inconclusive means small, poorly fitted or top-dose-only effect; inactive means no such curve, though single readings can be large or run the other way. Potency means the concentration at half of the fitted maximal effect."}
{"test": "qHTS Screen of the MIPE 4.0 Collection Against Ewings Sarcoma (EW8) (AID 1259255); further: nearly all actives have a fitted effect of over 35% in size;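 on viability: 100% = DMSO-treated cells and 0% = medium-only wells without cells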", "conditions": "EW8 Ewing sarcoma viability, CellTiter-Glo, 48 h; series mostly up to 45.8 µM; viability: at the top concentration", "how_it_was_run": "(§1)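 Log-phase cells in RPMI with 5% FBS attached for 4 h, then received compounds as a titration for 48 h at 37C, 5% CO2. Viability was read by CellTiter-Glo luminescence and normalized to DMSO and no-cell wells.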"}
{"smiles": "O=C(c1ccc(F)cc1)N1CCC[C@H](c2nc(-c3ccc(F)cc3)no2)C1", "viability": "123% (inactive)"}
{"smiles": "CCCCCCCCCCCCc1ccc(S(=O)(=O)Nc2nncs2)cc1", "viability": "117% (inactive)"}
{"smiles": "COc1ccc(C(C)=O)c(O)c1", "viability": "121% (inactive)"}
{"smiles": "O=C(C=Cc1ccc(CN(CCO)CCc2c[nH]c3ccccc23)cc1)NO", "Potency": "148 nM (active)"}
{"smiles": "COc1cc(C)c(C=CC(C)=CC=CC(C)=CC(=O)O)c(C)c1C", "viability": "111% (inactive)"}
{"smiles": "C[C@H](O)[C@@H]1C(=O)N2C(C(=O)O)=C(S[C@@H]3CN[C@H](CNS(N)(=O)=O)C3)[C@@H](C)[C@@H]12", "viability": "111% (inactive)"}
{"smiles": "C#C[C@]1(O)CC[C@@H]2[C@@H]3CCC4=CC(=O)CC[C@@H]4[C@H]3CC[C@@]21CC", "viability": "103% (inactive)"}
{"test": "qHTS Screen of the MIPE 4.0 Collection Against Ewings Sarcoma (TC32) (AID 1259256); further: nearly all actives have a fitted effect of over 45% in size;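 on viability (percent of control): 100% = DMSO-treated cells and 0% = medium-only wells without cells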", "conditions": "TC32 Ewing sarcoma viability, CellTiter-Glo, 48 h; series mostly up to 45.8 µM; viability (percent of control): at the top concentration", "how_it_was_run": "as §1"}
{"smiles": "O=C(O)CCCCCC(=O)NN=C1CCCC1", "viability (percent of control)": "127% (inactive)"}
{"smiles": "CC(C)(C)[N+]([O-])=Cc1ccc(S(=O)(=O)O)cc1S(=O)(=O)O", "viability (percent of control)": "132% (inactive)"}
{"smiles": "C[C@@]12C[C@@]3(O)O[C@@H](O1)[C@]1(COC(=O)c4ccccc4)[C@@H]3C[C@@]12O[C@@H]1O[C@H](CO)[C@@H](O)[C@H](O)[C@@H]1O", "viability (percent of control)": "124% (inactive)"}
{"smiles": "Cc1cncc2cccc(S(=O)(=O)N3CCCN(C(=O)CN)C[C@@H]3C)c12", "Potency": "1.18 µM (active)"}
{"smiles": "O=C(O)C=Cc1ccc(Cn2ccnc2)cc1", "viability (percent of control)": "145% (inactive)"}
{"smiles": "O=C(CN1C(=O)C2(CCCC2)NC[C@H]1c1cc(F)cc(F)c1)Nc1ccc2c(c1)C[C@@]1(C2)C(=O)Nc2ncccc21", "viability (percent of control)": "114% (inactive)"}
{"smiles": "CCN1CCN(C(=O)N[C@H](C(=O)N[C@@H]2C(=O)N3C(C(=O)O)=C(CSc4nnnn4C)CS[C@@H]23)c2ccc(O)cc2)C(=O)C1=O", "viability (percent of control)": "119% [at 15.3 µM] (inactive)"}
{"smiles": "Cc1ccc(-n2[nH]c(C)c(N=Nc3cccc(-c4cccc(C(=O)O)c4)c3O)c2=O)cc1C", "Potency": "6.62 µM (active)"}
{"smiles": "NC(=NCCCCCCN=C(N)N=C(N)Nc1ccc(Cl)cc1)N=C(N)Nc1ccc(Cl)cc1", "Potency": "7.43 µM (active)"}
{"smiles": "C=C(C)[C@@H]1CC[C@]2(C)CC[C@]3(C)[C@H](CC[C@@H]4[C@@]5(C)CC[C@H](O)C(C)(C)[C@H]5CC[C@]43C)[C@@H]12", "viability (percent of control)": "122% (inactive)"}
{"smiles": "O=C1NC(O)CCN1[C@@H]1O[C@H](CO)[C@H](O)[C@H]1O", "note": "(stereo partly specified)", "viability (percent of control)": "141% (inactive)"}
{"smiles": "NS(=O)(=O)OC[C@@H]1C[C@@H](n2ccc3c(N[C@H]4CCc5ccccc54)ncnc32)C[C@H]1O", "Potency": "0.148 µM (active)"}
{"smiles": "Cc1cc(-c2nnc3n2CCCCC3)c(C)n1-c1ccccc1", "Potency": "18.7 µM (active)"}
{"smiles": "NC(=O)Nc1sc(-c2ccc(F)cc2)cc1C(N)=O", "Potency": "1.48 µM (active)"}
{"smiles": "C=C1CCC2[C@](C)(CO)C(O)CC[C@]2(C)C1CC=C1C(=O)OCC1O", "note": "(stereo partly specified)", "viability (percent of control)": "132% [at 92.2 µM] (inactive)"}
{"smiles": "CC[C@H]1OC(=O)[C@H](C)[C@@H](O[C@H]2C[C@@](C)(OC)[C@@H](O)[C@H](C)O2)[C@H](C)[C@@H](O[C@@H]2O[C@H](C)C[C@H](N(C)C)[C@@H]2O)[C@](C)(OC)C[C@@H](C)C(=O)[C@H](C)[C@@H](O)[C@]1(C)O", "viability (percent of control)": "109% (inactive)"}
{"smiles": "Cc1ccc2nc(NCCN)c3ncc(C)n3c2c1", "Potency": "4.69 µM (active)"}
{"smiles": "CCc1cc(C(C)=NOCc2ccc(C3CCCCC3)c(C(F)(F)F)c2)ccc1CN1CC(C(=O)O)C1", "viability (percent of control)": "133% (inactive)"}
{"smiles": "COc1cc(C(=O)NC2CCN(C)CC2)ccc1Nc1ncc2c(n1)N(C1CCCC1)CCC(=O)N2C(C)C", "Potency": "2.35 µM (active)"}
{"smiles": "CC(C=CC=C(C)C=CC1=C(C)CCCC1(C)C)=CC=CC=C(C)C=CC=C(C)C=CC1=C(C)CCCC1(C)C", "Potency": "16.6 µM (active)"}
{"smiles": "CCOC(=O)N1CCN([N+]([O-])=NOc2ccc([N+](=O)[O-])cc2C#N)CC1", "Potency": "2.64 µM (active)"}
{"smiles": "C[C@H]1[C@@H](OC(=O)CCC(=O)O)O[C@@H]2O[C@@]3(C)CC[C@@H]4[C@H](C)CC[C@@H]1[C@@]24OO3", "Potency": "9.35 µM (active)"}
{"smiles": "C[C@]12CCC(=O)C=C1[C@@H]1CC1[C@H]1[C@H]3[C@@H]4C[C@H]4[C@@]4(CCC(=O)O4)[C@@]3(C)CC[C@H]12", "note": "(stereo partly specified)", "viability (percent of control)": "98.1% (inactive)"}
{"smiles": "COc1ccc(CCC(=O)c2c(O)cc(O[C@@H]3O[C@H](CO)[C@@H](O)[C@H](O)[C@@H]3O[C@@H]3O[C@@H](C)[C@H](O)[C@@H](O)[C@@H]3O)cc2O)cc1O", "Potency": "9.35 µM (active)"}
{"smiles": "C[C@H](NCc1ccc(OCc2cccc(F)c2)cc1)C(N)=O", "Potency": "14.8 µM (active)"}
{"smiles": "CC(=O)[C@]1(O)Cc2c(O)c3c(c(O)c2[C@@H](O[C@H]2C[C@H](N)[C@@H](O)[C@H](C)O2)C1)C(=O)c1ccccc1C3=O", "Potency": "0.0047 µM (active)"}
{"smiles": "CC(C)(O)CC[C@@H](O)[C@](C)(O)[C@H]1CC[C@@]2(O)C3=CC(=O)[C@@H]4C[C@@H](O)[C@@H](O)C[C@]4(C)[C@@H]3CC[C@]12C", "viability (percent of control)": "116% (inactive)"}
{"smiles": "C[C@@H](NCc1cc2ccccc2[nH]1)c1cccc2ccccc12", "viability (percent of control)": "113% (inactive)"}
{"smiles": "CC(C=CC1=C(C)CCCC1(C)C)=CC=CC(C)=CC(=O)Nc1ccc(O)cc1", "Potency": "12.1 µM (active)"}
{"smiles": "CC(C)C[C@H](NC(=O)CNC(=O)c1cc(Cl)ccc1Cl)B1OC(=O)CC(CC(=O)O)(C(=O)O)O1", "note": "(stereo partly specified)", "Potency": "0.332 µM (active)"}
{"smiles": "Cc1cn([C@@H]2O[C@H](CO)[C@@H](O)[C@H]2F)c(=O)[nH]c1=O", "viability (percent of control)": "121% (inactive)"}
{"smiles": "c1cncc(CN2CCC(n3ncc4c(N5CCOCC5)nc(-c5ccc6[nH]ccc6c5)nc43)CC2)c1", "Potency": "5.9 µM (active)"}
{"smiles": "O=C(c1ccc(F)cc1)N1CCC[C@H](c2nc(-c3ccc(F)cc3)no2)C1", "viability (percent of control)": "119% (inactive)"}
{"smiles": "CCCCCCCCCCCCc1ccc(S(=O)(=O)Nc2nncs2)cc1", "viability (percent of control)": "137% (inactive)"}
{"smiles": "COc1ccc(C(C)=O)c(O)c1", "viability (percent of control)": "135% (inactive)"}
{"smiles": "O=C(C=Cc1ccc(CN(CCO)CCc2c[nH]c3ccccc23)cc1)NO", "Potency": "0.148 µM (active)"}
{"smiles": "COc1cc(C)c(C=CC(C)=CC=CC(C)=CC(=O)O)c(C)c1C", "viability (percent of control)": "133% (inactive)"}
{"smiles": "C[C@H](O)[C@@H]1C(=O)N2C(C(=O)O)=C(S[C@@H]3CN[C@H](CNS(N)(=O)=O)C3)[C@@H](C)[C@@H]12", "viability (percent of control)": "138% (inactive)"}
{"smiles": "C#C[C@]1(O)CC[C@@H]2[C@@H]3CCC4=CC(=O)CC[C@@H]4[C@H]3CC[C@@]21CC", "viability (percent of control)": "119% (inactive)"}
